# Measurements reported in PubChem BioAssay AID1259415 (National Center for Advancing Translational Sciences (NCATS), 2018).
# Among all 410,000 compounds or so, about 18,000 (4.4%) were called active. Inconclusive results (about 7%) are left out. Shown is part of a subset that was picked to be rich in actives. Values without a mark were called inactive. Cut-off read from the data, not from the text of the source: active = activity change below about -60%; inconclusive = no clear call, values can overlap the other calls; inactive = above about -39%.
# Assay: qHTS Assay for inhibitors of the human cytomegalovirus (HCMV)
# Conditions: HFF cells, HCMV-luciferase reporter, 72 h; at 57.5 µM; active compounds read low
# Excerpt: NCGC Assay Overview: Infection with human cytomegalovirus (HCMV) continues to pose significant threats for pregnant women and immunocompromised hosts. HCMV causes serious morbidity and mortality in transplant recipients, and congenital HCMV is the leading infectious cause of mental retardation and deafness in children. In the 1990s, the annual costs associated with the disease burden of congenital CMV were estimated at around $2 billion. A HCMV vaccine is not available yet and HCMV therapies result in intolerable side effects and emergence of drug resistant viruses. […] Towards this goal we have developed and characterized a luciferase HCMV reporter that was initially used in 96 well plates and then optimized to 1536-well plates for utilization in screening of the MLSMR collection, the NGCG diversity collection and the NCGC Pharmaceutical Collection of approved and investigational drugs.
# NCGC Assay Protocol Summary:
# This is a cell-based assay for HCMV inhibition in HFFs cells. The screening used 2 compound doses and the HCMV-luciferase at MOI of 1 PFU/cell. Cells were treated and infected with HCMV. At 72 h post infection cell lysates were collected and luciferase activity was determined using the Glomax-Multi + Detection System (Promega, Madison, WI). Data were normalized to the controls for basal activity (buffer only) and known HCMV inhibitors Salinmoycin.
# 1536-well assay protocol for the assay:
# (1) Add 3 ul CMV/HFF cell culture. 1000 cells/well in DMEM nirmal media.
# (2) Incubate 16 hr at 37C.
# (3) Add 23 nl control compound, 10uM of Salinomycin.
# (4) Add 23 nl compounds in DMSO solution.
# (5) Add 3 ul CMV suspension. Final 1 puf/ul, Virus stock 2000pfu/ul
# (6) Incubate 72 hrs at 37C.
# (7) Add 4 ul OneGlo Luc Reagent.
# (8) Incubate 5 min at room temperature.
# % is set by controls: 0 for no effect and ±100 for the full control effect.
row,Structure (SMILES),"activity change, negative = inhibition"
1,O=C(CCNC(=O)c1ccc([N+](=O)[O-])cc1)Nc1ccccc1N1CCOCC1,-0.0167%
2,COc1ccc(C(=O)C[n+]2ccc(C)cc2)cc1,72%
3,Cc1ccccc1CN1CCC(CNC(=O)c2cc3ccc4cccnc4c3[nH]2)CC1,-34.7%
4,CCc1ccccc1NC(=O)CN(C)S(=O)(=O)c1ccc2c(c1)c(=O)n(C)c(=O)n2C,14.6%
5,CCOc1ccc(NC(=O)CN(C)C(=O)c2c(C)noc2C)cc1OCC,-5.36%
6,COC(=O)C(C)N=Cc1ccccc1 (stereo not given),-19.2%
7,CCOc1cc(/C=C(/C#N)c2ccc(Cl)cc2)cc(Cl)c1OCC(=O)O,-79.4% (active)
8,COc1ccnc(Oc2ccccc2)c1-c1ncn[nH]1,-36.6%
9,Cc1[nH]nc(-c2ccc(OCc3cnn(-c4ccccc4)c3)cc2O)c1Oc1ccc(Cl)cc1,-95.2% (active)
10,S=C(NN=Cc1ccccn1)Nc1ccccn1,279%
11,O=C(CN1CCN(S(=O)(=O)/C=C/c2ccccc2)CC1)NC(=O)NCc1ccco1,61.6%
12,Cc1nc(Nc2ccccc2F)c2nnn(Cc3ccccc3Cl)c2n1,33.3%
13,COc1ccc(OC)c(NC(=O)CSC2=Nc3ccccc3C3=NC(CC(=O)NCCc4ccccc4)C(=O)N23)c1 (stereo not given),3.26%
14,COc1cc2c(C(=O)N(C)c3cc(Cl)ccc3OC)cn(C)c(=O)c2cc1OC,-37.5%
15,CC(=O)Nc1ccc(S(=O)(=O)N2CCN(CCCOc3cc(C)ccc3C)CC2)cc1,-65.9% (active)
16,Cc1nnsc1C(=O)N/N=C/c1cccc(C(F)(F)F)c1,-22.9%
17,N#Cc1ccccc1Sc1ccccc1C(=O)OCC(=O)NC1CCCCC1,-31.3%
18,CCOc1ccc(-c2cc(C)n3nc(C(=O)Nc4ccc(C)c(C)c4)cc3n2)cc1,-5.97%
19,COc1ccc(S(=O)(=O)N2C[C@H]3CON(C)[C@H]3C[C@H]2c2cccc(Br)c2)cc1,-8.56%
20,Clc1ccc2nc(-c3ccccc3)nc(C(Cl)Cl)c2c1,-78.3% (active)
21,Cc1ccc(S(=O)(=O)NCc2nc3nc(C)cc(C)n3n2)cc1,14.6%
22,COc1ccc(C(F)(F)F)cc1NC(=O)c1sc2nc(-c3cccs3)ccc2c1N,14.5%
23,COc1ccc(CCC(=O)NCc2ccc3c(c2)CCN3C(=O)c2ccc(F)cc2)cc1,15.1%
24,CCOC(=O)C1CCN(c2nc3c(S(=O)(=O)c4ccc(CC)cc4)nnn3c3ccc(Cl)cc23)CC1,10.1%
25,Cc1ccc(C(CC(=O)O)Nc2nc(N3CCCCC3)nc(N3CCCCC3)n2)cc1 (stereo not given),-10.1%
26,COCCNC(=O)c1ccc2c(c1)N(Cc1cccc(Cl)c1)C(=O)c1ccccc1S2(=O)=O,5.49%
27,O=C(Nc1nnc([C@H]2C[C@H](O)[C@@H](CO)O2)s1)c1cccc(Cl)c1,40.2%
28,Cn1nnnc1SCCCNCc1ccc(Cl)cc1,5.82%

row,Structure (SMILES),"activity change, negative = inhibition"
1,CCc1cc2c(-c3ccccc3)cc(=O)oc2c2c1OCN(Cc1ccc(C)cc1)C2,0.791%
2,COc1cc(C(=O)NCC(c2ccc(Cl)cc2)N2CCOCC2)cc(OC)c1OC (stereo not given),3.59%
3,CCOC(=O)c1cc2c(n(-c3ccc(C)cc3)c1=O)CCCC2=O,-27.5%
4,C[C@H](CO)N1C[C@H](C)[C@@H](CN(C)C(=O)Nc2ccccc2F)OCc2cn(nn2)CCCC1=O,-6.88%
5,Nn1c(SCC(=O)NC2CCCc3ccccc32)nnc1C1CC1 (stereo not given),40.9%
6,CC(C)(C)c1ccc(C(=O)NCC(c2ccc(Cl)cc2)N2CCOCC2)cc1 (stereo not given),-1.98%
7,CC(C)(c1ccccc1)c1ccc(OCCN)cc1,-107% (active)
8,COc1cccc(C(=O)NC(=O)Nc2ccc(-c3cc(C(F)(F)F)nn3-c3ccccc3)cc2)c1,-6.79%
9,Cn1c(SCC(=O)N2CCCc3ccccc32)nc2ccccc2c1=O,-79.6% (active)
10,Cn1c(N)c(C(=O)COC(=O)c2cnc(Cl)c(Cl)c2)c(=O)n(C)c1=O,-99.9% (active)
11,Cn1c(C(=O)NCCCN2CCN(c3cccc(Cl)c3)CC2)cc2c(=O)n(C)c3ccccc3c21,-68.6% (active)
12,CCOC(=O)c1c(-c2cccc(C)c2)csc1NC(=O)c1c(-c2ccccc2)noc1C,-94% (active)
13,Cc1ccc2c(c1)c1c(c(=O)n(-c3ccccc3)c(=O)n1CC(=O)c1ccc(Cl)cc1)n2C,7.77%
14,Cc1ccccc1CNC(=O)c1cccc(NC(=O)c2nsc3ccccc23)c1,66.7%
15,CC[n+]1c(C)n(-c2ccccc2)c2ccc(NC(C)=O)cc21,-79.8% (active)
16,Cn1nc(C(=O)OCC(=O)N(Cc2ccccc2)C(C)(C)C)c2ccccc2c1=O,2.54%
17,CC(=O)Nc1ccc(C(=O)OCC(=O)Nc2ccc([N+](=O)[O-])cc2C(F)(F)F)cc1,-34.7%
18,CC(C)(C)c1cc(C(=O)NN)n(Cc2ccc(Cl)cc2Cl)n1,-79.4% (active)
19,CC1=Nc2cc(C(=O)NCc3ccc(C)cc3)ccc2Sc2ccc(Cl)cc21,-34.6%
20,COc1cccc(CN2CCc3nc(SCC(=O)Nc4ccccc4)[nH]c(=O)c3C2)c1,4.11%
21,CCOC(=O)c1c(NC(=O)Cc2coc3ccc(CC)cc23)sc2c1CCC2,1.55%
22,O=C(Nc1ccc2nc(SCCOc3ccccc3Cl)sc2c1)c1ccco1,-70% (active)
23,COc1ccc(NC(=O)CCCc2nnc3n(CCC(C)C)c(=O)c4sccc4n23)c(OC)c1,12.6%
24,COc1ccccc1C(=O)NC(=S)NC12CC3CC(CC(C3)C1)C2,-36.1%
25,CCCn1c(NCc2ccc(N(CC)CC)cc2)nc2ccccc21,-5.55%
26,CCOc1ccc(-n2cnc3c(=O)[nH]c(N)nc32)cc1,29.7%
27,CCOc1cc(C(=O)NCCc2csc3nc(-c4ccc(C)cc4)nn23)cc(OCC)c1OCC,-29.1%
